The whole screen tested about 190,000 compounds, of which about 4,000 (2.1%) were called active. No stated cut-off is given here; in the data, active means inhibition above about 58%; inactive means the rest, inconclusive results apart; tested in S. cerevisiae. The sample as a whole holds a higher share of actives than the screen did.

Among the data in PubChem BioAssay AID1362 (SRMLSC, 2008) are inhibition values, retold here.

This test can be described thus: growth inhibition of WT strain, primary screen, mitochondrial fusion inhibitor project, WT and mutant strains, chemical genetic (AID 1362). To be noted: mitochondrial fusion phenotypic screen, at 10 µM.
Setting [1] is: WT strain, growth inhibition, stronger effect = higher value.

Consider `COc1cc(C(=O)NCc2ccc(-n3cccc3)cc2)cc(OC)c1OC`, for which the inhibition (in general, the relative decrease from the control value, in per cent) by setting is: under setting [1], 4.37% (inactive); (mutant strain inhibition) -13.6%.
Consider `COc1ccccc1-n1c(=S)[nH]c2c(sc(=S)n2-c2ccc(C)cc2C)c1=O`, for which the inhibition under setting [1] is -7.13% (inactive) and the inhibition (mutant strain inhibition) is -4.6%.
For `Cc1cc(C(C)(C)C)cc(S(=O)(=O)Nc2ccc(C(=O)O)cc2)c1C` the same measures were -13% (inactive) and 10.3%.
For `CCOc1ccccc1Oc1cn[nH]c1-c1ccc(OC)cc1O`, the inhibition under setting [1] is 61.8% (active) and the inhibition (mutant strain inhibition) came to 25.6%.
For `CCC1(C)Cc2c(sc3nnn(CC(=O)Nc4ccc(Cl)cc4)c(=O)c23)CO1` (stereo unspecified) the same measures were 6.37% (inactive) and 8.2%.
The corresponding values for `CN1CCNC(=O)C1CC(=O)NCCC1=CCCCC1` (stereo unspecified) are 13.1% (inactive) and 9.2%.
The corresponding values for `O=C(CN1CCCCC1)Nc1ccccc1Cl` are -11.8% (inactive) and 3.7%.
On to `O=C(N/N=C/c1ccccn1)c1ccc(S(=O)(=O)N2CCCCCC2)cc1`, for which the inhibition was 2.23% (inactive) under setting [1] and 0.85% (mutant strain inhibition).
Turning to `COc1ccc(F)cc1C(=O)C1CCCN(C(=O)CCc2ccccn2)C1` (stereo unspecified), the inhibition under setting [1] is 15.2% (inactive) and the inhibition (mutant strain inhibition) was -2.96%.
For `CCOC(=O)C1=C(c2ccc(OC)cc2)C(=O)c2ccccc2C1=O` the same measures were 68.3% (active) and 20.7%.
Take `CC(C)OCC(O)CN1CCN(C(c2ccccc2)c2ccccc2)CC1` (stereo unspecified): the inhibition runs as follows: under setting [1], 11% (inactive); (mutant strain inhibition) 3.96%.
The corresponding values for `COc1ccc(Cl)cc1NC(=O)C(C)N1CCc2ccccc21` (stereo unspecified) are 54% (inactive) and 18.4%.
As for `COc1cc(CNC2CCCCC2)c(Br)cc1OC1CCCC1`, the inhibition by setting is: under setting [1], 18.3% (inactive); (mutant strain inhibition) 20.6%.
The corresponding values for `c1ccc(CN2CCC(N=C3NN=C(c4ccc5c(c4)OCCO5)CS3)CC2)cc1` are 10.8% (inactive) and 33%.
For `COc1ccc(CS(=O)/C(Cl)=C(/Cl)C(=O)Nc2ccc(OC)nc2)cc1` (stereo unspecified) the same measures were 80% (inactive) and 83.5%.
For `COc1ccc(CN2CN(C3CCCC3)CSC2=S)cc1` the same measures were -12.1% (inactive) and -26.6%.
Consider `Brc1ccc(CSc2ccc(-c3ccco3)nn2)cc1`, for which the inhibition is, setting by setting: under setting [1], 12.2% (inactive); (mutant strain inhibition) -1.7%.
As to `O=S(=O)(c1ccc2c(c1)OCCO2)N1CCc2ccccc21`, the inhibition under setting [1] was -3.01% (inactive) and the inhibition (mutant strain inhibition) was -8.75%.
The corresponding values for `O=C(Nc1ccccc1F)c1ccc(Cn2cc(Br)cn2)cc1` are 10.6% (inactive) and -0.75%.
For `COc1ccccc1CC(=O)Nc1ccc([N+](=O)[O-])cc1OC` the same measures were -6.53% (inactive) and -1.24%.
The corresponding values for `S=C(NCCc1ccccc1)NCc1ccccc1Cl` are 62% (active) and 35.9%.
For the compound `CCc1ccc2c(c1)C(c1ccc([N+](=O)[O-])cc1)=NNC(c1ccccc1)=N2`, the inhibition reads like this: under setting [1], -6.57% (inactive); (mutant strain inhibition) 12%.
Take `Cc1cc(NS(=O)(=O)c2ccc(NC(=O)c3cccc(OC(F)F)c3)cc2)nc(C)n1`: the inhibition by setting is: under setting [1], -7.81% (inactive); (mutant strain inhibition) 6.49%.
The corresponding values for `COc1cccc(/C=C/C(=O)Nc2ccc3c(c2)OCCO3)c1` are 19.1% (inactive) and 5.63%.
The corresponding values for `CC(CO)NCC12CC3CC(CC(C3)C1)C2` (stereo unspecified) are -17.6% (inactive) and -8.59%.
For `Cc1ccc(NC(=O)CSc2nnc(-c3cnccn3)n2Cc2ccco2)cc1C` the same measures were -14.2% (inactive) and -7.75%.
On to `O=C(CCc1ccccc1)NCc1cccnc1`, for which the inhibition was -0.16% (inactive) under setting [1] and 17.5% (mutant strain inhibition).
The corresponding values for `CCOc1cc(N2CCOCC2)c(OCC)cc1NC(=O)c1cc(C)nc2ccccc12` are -14.2% (inactive) and -29.4%.
For `COc1cccc(-c2cc3nc4c(c(N5CCC6(CC5)OCCO6)n3n2)CCCC4)c1` the same measures were 69.6% (active) and 33.9%.
For `COC(=O)CNC(=O)c1ccc(OC2CCN(C(=O)C3CC3)CC2)cc1` the same measures were 1.17% (inactive) and 10.2%.
Turning to `Cc1cccc(OCC(O)CN2CCN(CCN3C(=O)c4cccc5cccc(c45)C3=O)CC2)c1C` (stereo unspecified), the inhibition is 64.5% (active) under setting [1] and 57.3% (mutant strain inhibition).
Consider `S=C(NCc1ccc(Cl)cc1)NC1CCCCC1`, for which the inhibition under setting [1] was 68% (active) and the inhibition (mutant strain inhibition) was 50.3%.
On to `CCOC(=O)N/N=C/c1cn(Cc2ccccc2Cl)c2ccccc12`, for which the inhibition by setting is: under setting [1], -3.34% (inactive); (mutant strain inhibition) -14.2%.
With `O=C1COc2ccc(C(=O)COC(=O)C3CC(O)CN3S(=O)(=O)c3ccc(Cl)cc3)cc2N1` (stereo unspecified), the inhibition was 7.83% (inactive) under setting [1] and 0.3% (mutant strain inhibition).
The corresponding values for `COc1cccc2cc(S(=O)(=O)c3ccc(C)cc3)/c(=N/NS(=O)(=O)c3ccc(C)cc3)oc12` are -19.1% (inactive) and 0.47%.
The corresponding values for `CCOC(=O)N1CCN(Cc2nc3ccc([N+](=O)[O-])cc3c(=O)n2-c2cccc(OC)c2)CC1` are -16.2% (inactive) and 2.45%.
For `Fc1ccc(Cn2nnnc2C(c2cccs2)N2CCCCCC2)cc1` (stereo unspecified) the same measures were 62.9% (active) and 11.4%.
With `O=C(COC(=O)c1ccc(O)cc1)Nc1nccs1`, the inhibition under setting [1] was -7.58% (inactive) and the inhibition (mutant strain inhibition) was found to be 1.79%.
The corresponding values for `CCCNC(=O)Nc1ccccc1C(=O)Nc1ccc(OC)cc1` are -0.69% (inactive) and -0.17%.
The corresponding values for `Cc1cc(C)n2nc(SCC(N)=O)nc2n1` are 1.11% (inactive) and -5.58%.
Take `O=C(Nc1nnc(-c2ccccc2)o1)c1cc(-c2cccs2)nc2ccccc12`: the inhibition is, setting by setting: under setting [1], 70.4% (active); (mutant strain inhibition) 64.4%.
For `COCCNC(=O)CCCn1c(=O)c2ccccc2n(Cc2cccc([N+](=O)[O-])c2)c1=O` the same measures were 5.52% (inactive) and 6.42%.
On to `CCCS(=O)(=O)N1CCC(CCOc2ccccc2)(C(=O)OCC)CC1`, for which the inhibition is, setting by setting: under setting [1], 5.25% (inactive); (mutant strain inhibition) -7.89%.
The corresponding values for `Cc1ccc(OCC(=O)N/N=C\c2ccco2)c(C)c1` are 8.35% (inactive) and 16.3%.
For `COC(=O)NC1(C(F)(F)F)NC(=O)N(C2CCCCC2)C1=O` (stereo unspecified) the same measures were 6.22% (inactive) and -5.73%.
The corresponding values for `Cc1cc(/C=N/NC(=O)c2cccnc2)c(C)n1CC(C)C` are -2.78% (inactive) and -1.44%.
On to `O=C(NCCN1CCOCC1)Nc1cccc(Cl)c1`, for which the inhibition is -7.63% (inactive) under setting [1] and -3.81% (mutant strain inhibition).
Consider `COc1cc(/C=N/O)cc(Br)c1OS(=O)(=O)c1ccc(C)cc1`, for which the inhibition under setting [1] is 71.3% (active) and the inhibition (mutant strain inhibition) was 30.6%.
The corresponding values for `CC(=O)c1ccc(Oc2cc(C)nc(-n3nc(C)cc3C)n2)cc1` are -3.85% (inactive) and 8.66%.
For `CCCCN(CC)CCCNC(=O)c1ccc(CSc2nc3ccncc3[nH]2)cc1`, the inhibition under setting [1] is 7.78% (inactive) and the inhibition (mutant strain inhibition) was found to be 7.15%.
The corresponding values for `CSCc1cc(N(C)C)nc(SCc2ccc(Cl)cc2Cl)n1` are 59.7% (active) and 52.5%.
For `O=C(NNS(=O)(=O)c1ccc(F)cc1)c1cnccn1` the same measures were -14.2% (inactive) and 8.1%.
For `COCCNC(=S)Nc1cc(S(=O)(=O)N2CCOCC2)ccc1N1CCCCC1` the same measures were 22% (inactive) and 22.7%.
